Common to all, as to test: DAPPL (digital affinity profiling via proximity ligation, sequencing); 10 mM Tris-HCl pH 7.5, 50 mM NaCl, 1 mM DTT, 4% glycerol, room temperature, 30 min; GST-TFs on glutathione beads, 16-mer random dsDNA library, 0.1% formaldehyde crosslink after washing; high values mean tight binding
Conditions in all cases: protein: recombinant; tags: N-terminal GST; dsDNA, one strand shown

Assay [1] concerns the target T1, ERF (Homo sapiens, UniProt P50548 1-548).
T1 sequence: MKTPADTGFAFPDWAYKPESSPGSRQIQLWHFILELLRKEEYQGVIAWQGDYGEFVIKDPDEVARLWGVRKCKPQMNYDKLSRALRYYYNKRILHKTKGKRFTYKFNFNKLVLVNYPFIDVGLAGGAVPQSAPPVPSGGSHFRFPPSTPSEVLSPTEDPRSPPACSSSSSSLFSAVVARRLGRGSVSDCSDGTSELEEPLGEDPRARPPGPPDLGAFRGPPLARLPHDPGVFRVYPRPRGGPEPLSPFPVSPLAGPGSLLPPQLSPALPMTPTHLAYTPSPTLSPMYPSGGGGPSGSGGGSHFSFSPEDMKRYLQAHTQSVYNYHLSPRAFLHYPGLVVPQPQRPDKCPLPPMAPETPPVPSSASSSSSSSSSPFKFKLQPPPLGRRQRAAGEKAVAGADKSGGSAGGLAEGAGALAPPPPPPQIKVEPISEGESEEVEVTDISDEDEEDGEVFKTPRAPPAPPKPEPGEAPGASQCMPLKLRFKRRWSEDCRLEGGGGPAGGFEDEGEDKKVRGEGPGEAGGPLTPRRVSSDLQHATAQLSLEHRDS
The method in brief:
(§1)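 Sequencing on an Illumina NextSeq500 followed washing, crosslinking with 0.1% formaldehyde, proximity ligation (BsaI/T4 ligase, 1 h, 37 °C) and PCR amplification of pools that had been incubated for 30 min at room temperature with 200 nmole of a random double-stranded 16-mer DNA library in Tris/NaCl/DTT/glycerol buffer. Each pool held DNA-barcoded human transcription factors, expressed in yeast as GST fusions and captured on glutathione beads, plus a tag-only sample. Binding signal is a hexamer's read frequency for a factor divided by its frequency in the tag-only sample.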

The target in assay [2] is T2, ETV3L (Homo sapiens, UniProt Q6ZN32 1-361).
T2 sequence: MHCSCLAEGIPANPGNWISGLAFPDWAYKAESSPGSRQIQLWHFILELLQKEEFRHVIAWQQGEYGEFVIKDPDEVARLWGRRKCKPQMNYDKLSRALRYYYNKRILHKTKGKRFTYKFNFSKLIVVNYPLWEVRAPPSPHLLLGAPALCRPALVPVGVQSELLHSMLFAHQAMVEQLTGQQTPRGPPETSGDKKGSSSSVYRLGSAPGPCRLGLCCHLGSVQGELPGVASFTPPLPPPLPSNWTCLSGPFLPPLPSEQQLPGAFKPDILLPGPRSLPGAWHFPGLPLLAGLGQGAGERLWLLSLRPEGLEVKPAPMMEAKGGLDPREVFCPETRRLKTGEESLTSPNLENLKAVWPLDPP
An outline of the steps:
as §1

Assay [3] concerns the target T3, ETS2 (Homo sapiens, UniProt P15036 1-469).
T3 sequence: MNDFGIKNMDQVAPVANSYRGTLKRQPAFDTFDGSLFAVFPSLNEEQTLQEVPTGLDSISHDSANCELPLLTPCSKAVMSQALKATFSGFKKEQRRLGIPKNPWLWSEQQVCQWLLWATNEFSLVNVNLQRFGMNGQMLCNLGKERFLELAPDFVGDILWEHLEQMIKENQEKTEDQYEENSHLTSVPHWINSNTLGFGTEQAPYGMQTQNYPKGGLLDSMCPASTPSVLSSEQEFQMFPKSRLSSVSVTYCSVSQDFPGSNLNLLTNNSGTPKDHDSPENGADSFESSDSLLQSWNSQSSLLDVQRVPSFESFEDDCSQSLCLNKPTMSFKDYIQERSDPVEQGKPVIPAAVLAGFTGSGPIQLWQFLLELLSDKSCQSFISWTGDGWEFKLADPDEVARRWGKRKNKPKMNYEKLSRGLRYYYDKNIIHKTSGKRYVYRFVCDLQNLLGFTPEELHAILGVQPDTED
An outline of the steps:
as §1

In assay [4] the target is T4, SPDEF (Homo sapiens, UniProt O95238 1-335).
T4 sequence: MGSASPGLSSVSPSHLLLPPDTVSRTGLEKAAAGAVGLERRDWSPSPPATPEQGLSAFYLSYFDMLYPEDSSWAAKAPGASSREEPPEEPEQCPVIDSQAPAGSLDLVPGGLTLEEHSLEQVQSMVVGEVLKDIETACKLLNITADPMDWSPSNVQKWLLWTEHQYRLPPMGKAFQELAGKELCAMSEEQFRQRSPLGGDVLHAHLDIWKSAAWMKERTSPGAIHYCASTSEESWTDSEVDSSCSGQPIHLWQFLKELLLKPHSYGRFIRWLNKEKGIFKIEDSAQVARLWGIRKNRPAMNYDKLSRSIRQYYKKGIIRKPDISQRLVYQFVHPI
The method in brief:
as §1

For assay [5], the target named is T5, ETV7 (Homo sapiens, UniProt Q9Y603 1-341).
T5 sequence: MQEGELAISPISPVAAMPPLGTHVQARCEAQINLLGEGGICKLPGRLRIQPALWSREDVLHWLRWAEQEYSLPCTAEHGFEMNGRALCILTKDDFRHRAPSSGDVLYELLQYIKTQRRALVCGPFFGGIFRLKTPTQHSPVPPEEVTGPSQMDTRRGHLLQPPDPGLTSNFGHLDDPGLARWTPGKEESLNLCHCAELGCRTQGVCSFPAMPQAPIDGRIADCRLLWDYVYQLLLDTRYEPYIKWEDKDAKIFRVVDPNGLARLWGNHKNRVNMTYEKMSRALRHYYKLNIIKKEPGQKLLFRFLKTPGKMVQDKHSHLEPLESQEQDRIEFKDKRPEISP
An outline of the steps: as §1

Assay [6] deals with T6, ELF5 (Homo sapiens, UniProt Q9UKW6-2 1-255).
T6 sequence: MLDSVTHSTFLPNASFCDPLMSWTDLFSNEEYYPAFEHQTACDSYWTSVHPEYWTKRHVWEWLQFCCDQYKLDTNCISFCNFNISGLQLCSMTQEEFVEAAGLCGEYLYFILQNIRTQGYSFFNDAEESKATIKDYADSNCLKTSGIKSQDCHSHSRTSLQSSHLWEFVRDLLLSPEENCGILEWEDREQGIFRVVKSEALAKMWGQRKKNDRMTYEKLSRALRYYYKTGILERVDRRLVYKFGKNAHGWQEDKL
The method in brief:
as §1

The target of assay [7] is T7, ETV3 (Homo sapiens, UniProt P41162-2 1-143).
T7 sequence: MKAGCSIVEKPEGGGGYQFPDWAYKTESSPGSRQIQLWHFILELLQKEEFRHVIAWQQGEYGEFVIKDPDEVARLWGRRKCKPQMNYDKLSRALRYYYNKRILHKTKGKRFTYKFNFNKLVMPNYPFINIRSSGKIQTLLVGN
The method in brief:
as §1

The target in assay [8] is ETV6 (Homo sapiens, UniProt P41212 1-452). An outline of the steps: as §1
Chain of ETV6 (P41212 whole entry): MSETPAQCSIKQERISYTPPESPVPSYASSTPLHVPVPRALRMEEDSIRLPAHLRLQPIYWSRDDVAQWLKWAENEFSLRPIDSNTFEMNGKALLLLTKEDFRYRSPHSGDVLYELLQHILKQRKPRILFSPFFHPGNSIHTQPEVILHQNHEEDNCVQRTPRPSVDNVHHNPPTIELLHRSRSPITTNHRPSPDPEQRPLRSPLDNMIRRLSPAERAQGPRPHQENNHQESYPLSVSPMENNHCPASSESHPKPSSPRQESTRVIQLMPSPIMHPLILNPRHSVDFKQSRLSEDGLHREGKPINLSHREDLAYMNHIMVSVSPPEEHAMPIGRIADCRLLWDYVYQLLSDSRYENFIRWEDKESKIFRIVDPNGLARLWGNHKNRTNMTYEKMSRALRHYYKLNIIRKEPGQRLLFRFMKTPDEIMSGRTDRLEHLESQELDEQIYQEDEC

For the sequence GATCCT, the binding signal is 1.3 fold enrichment (6-mer frequency, TF over GST control) in assay [1]; 1.21 fold enrichment (6-mer frequency, TF over GST control) in assay [2]; 1.32 fold enrichment (6-mer frequency, TF over GST control) in assay [3]; 1.84 fold enrichment (6-mer frequency, TF over GST control) in assay [4]; 1.2 fold enrichment (6-mer frequency, TF over GST control) in assay [5]; 1.29 fold enrichment (6-mer frequency, TF over GST control) in assay [6]. Further, the binding signal in assay [7] was 1.25 fold enrichment (6-mer frequency, TF over GST control); in assay [8], 1.28 fold enrichment (6-mer frequency, TF over GST control).
For AAATTT, the binding signal is 1.43 fold enrichment (6-mer frequency, TF over GST control) in assay [1]; 1.4 fold enrichment (6-mer frequency, TF over GST control) in assay [2]; 1.35 fold enrichment (6-mer frequency, TF over GST control) in assay [3]; 1.15 fold enrichment (6-mer frequency, TF over GST control) in assay [4]; 1.36 fold enrichment (6-mer frequency, TF over GST control) in assay [5]; 1.43 fold enrichment (6-mer frequency, TF over GST control) in assay [6]. The binding signal in assay [7] is 1.27 fold enrichment (6-mer frequency, TF over GST control); in assay [8] it was 1.37 fold enrichment (6-mer frequency, TF over GST control).
On to CTGCAT, for which the binding signal was 1.38 fold enrichment (6-mer frequency, TF over GST control) in assay [1]; 1.66 fold enrichment (6-mer frequency, TF over GST control) in assay [2]; 1.4 fold enrichment (6-mer frequency, TF over GST control) in assay [3]; 1.57 fold enrichment (6-mer frequency, TF over GST control) in assay [4]; 1.41 fold enrichment (6-mer frequency, TF over GST control) in assay [5]; 1.29 fold enrichment (6-mer frequency, TF over GST control) in assay [6]. The binding signal in assay [7] is 1.24 fold enrichment (6-mer frequency, TF over GST control); in assay [8], 1.25 fold enrichment (6-mer frequency, TF over GST control).
In the case of CTATGC, the binding signal in assay [1] is 1.34 fold enrichment (6-mer frequency, TF over GST control); in assay [2] it was 1.52 fold enrichment (6-mer frequency, TF over GST control); in assay [3] it was 1.44 fold enrichment (6-mer frequency, TF over GST control); in assay [4], 1.49 fold enrichment (6-mer frequency, TF over GST control); in assay [5], 1.42 fold enrichment (6-mer frequency, TF over GST control); in assay [6], 1.33 fold enrichment (6-mer frequency, TF over GST control). For the same sequence, the binding signal was 1.55 fold enrichment (6-mer frequency, TF over GST control) in assay [7] and 1.33 fold enrichment (6-mer frequency, TF over GST control) in assay [8].
On to TCCCCT, for which the binding signal is 1.69 fold enrichment (6-mer frequency, TF over GST control) in assay [1]; 1.64 fold enrichment (6-mer frequency, TF over GST control) in assay [2]; 1.69 fold enrichment (6-mer frequency, TF over GST control) in assay [3]; 1.54 fold enrichment (6-mer frequency, TF over GST control) in assay [4]; 1.58 fold enrichment (6-mer frequency, TF over GST control) in assay [5]; 1.76 fold enrichment (6-mer frequency, TF over GST control) in assay [6]. The binding signal is 1.54 fold enrichment (6-mer frequency, TF over GST control) in assay [7] and 1.65 fold enrichment (6-mer frequency, TF over GST control) in assay [8].
On to TATGGA, for which the binding signal is 1.16 fold enrichment (6-mer frequency, TF over GST control) in assay [1]; 1.13 fold enrichment (6-mer frequency, TF over GST control) in assay [2]; 1.12 fold enrichment (6-mer frequency, TF over GST control) in assay [3]; 1.18 fold enrichment (6-mer frequency, TF over GST control) in assay [4]; 1.26 fold enrichment (6-mer frequency, TF over GST control) in assay [5]; 1.08 fold enrichment (6-mer frequency, TF over GST control) in assay [6]. In addition, the binding signal is 1.22 fold enrichment (6-mer frequency, TF over GST control) in assay [7] and 1.05 fold enrichment (6-mer frequency, TF over GST control) in assay [8].
For TCTACC, the binding signal in assay [1] was 1.73 fold enrichment (6-mer frequency, TF over GST control); in assay [2], 1.78 fold enrichment (6-mer frequency, TF over GST control); in assay [3] it was 1.6 fold enrichment (6-mer frequency, TF over GST control); in assay [4] it was 1.6 fold enrichment (6-mer frequency, TF over GST control); in assay [5] it was 1.44 fold enrichment (6-mer frequency, TF over GST control); in assay [6], 1.61 fold enrichment (6-mer frequency, TF over GST control). Besides, the binding signal in assay [7] is 1.52 fold enrichment (6-mer frequency, TF over GST control); in assay [8] it was 1.54 fold enrichment (6-mer frequency, TF over GST control).
For ATCTCC, the binding signal in assay [1] is 1.47 fold enrichment (6-mer frequency, TF over GST control); in assay [2], 1.46 fold enrichment (6-mer frequency, TF over GST control); in assay [3], 1.5 fold enrichment (6-mer frequency, TF over GST control); in assay [4] it was 1.68 fold enrichment (6-mer frequency, TF over GST control); in assay [5] it was 1.31 fold enrichment (6-mer frequency, TF over GST control); in assay [6] it was 1.53 fold enrichment (6-mer frequency, TF over GST control). Moreover, the binding signal was 1.44 fold enrichment (6-mer frequency, TF over GST control) in assay [7] and 1.51 fold enrichment (6-mer frequency, TF over GST control) in assay [8].

Values taken from PMC7862700, “An all-to-all approach to the identification of sequence-specific readers for epigenetic DNA modifications on cytosine”.
